Results on 38 compounds are retold here after PubChem BioAssay (NCATS).

Inconclusive results are not listed. Activity calls are given as the source filed them. Calls follow the shape of the dose curve; as a rule, active = well fitted activation curve with a large enough effect; inconclusive = small, poorly fitted or top-dose-only effect; inactive = flat fitted curve, though single readings scatter.
Potency is read from the fitted curve at half-maximal effect.

A short description of this assay: Validation screen for small molecules that induce DNA re-replication in MCF 10A normal breast cells (AID 463097). Also: nearly all actives have a fitted effect of over 60% in size. As to re-replication induction: 0% is about no effect. The note with it: MCF 10A cells, DNA re-replication phenotype imaging; series mostly up to 46.1 µM; re-replication induction: at the top concentration. The text has this: NIH Molecular Libraries Probe Production Network [MLPCN]
NIH Chemical Genomics Center [NCGC]
Assay Provider: Melvin DePamphilis, NICHD, NIH
Eukaryotic cells normally restrict genome duplication to once per cell division. When this process is aberrant, DNA re-replication occurs when cells reinitiate DNA replication before the first round of replication is complete. DNA re-replication induces the DNA damage response, arrests cell proliferation, and triggers apoptosis. The cell cycle components cyclin A, Cdt-1, Cdc6 and geminin are critical regulators of this process and their misregulation results in DNA re-replication in normal and cancer cells. To identify compounds that induce re-replication in normal cells, an image-based assay was used to measure DNA content of nuclei, as detected by the fluorescent DNA binding dye, Hoechst. Cell nuclei were imaged by a fluorescence scanning plate imager and compounds that induce DNA re-replication were identified by the increase of nuclei with elevated fluorescence intensity.
For screening, 250 cells in 5 uL/well were dispensed into black clear 1536-well plates (Aurora) using a solenoid-based dispenser. Following transfer of 23 nL compound or DMSO vehicle by a pin tool, the plates were incubated 48 hr at 37 C and 5% CO2. After addition of 1 uL/well Hoescht stain, the plates were incubated 40 min at 37 C, 5% CO2 and total intensity of fluorescent objects (nuclei) were enumerated by an Acumen Explorer Ex3 (TTP LabTech) fluorescence scanning plate imager (405 nm excitation, 500-530 nm emission).
Keywords: NIH Roadmap, MLPCN, MLI, MLSMR, qHTS, NCGC, DNA replication, cancer
On to `Nc1ncnc2c1ncn2[C@@H]1O[C@H](COP(=O)(O)CP(=O)(O)OP(=O)(O)O)[C@H](O)[C@H]1O`, for which the “re-replication induction” value is -2.51% (inactive).

Regarding `C[C@]12CC[C@@H](O)CC1CCC1C2CC[C@]2(C)C(=O)CC[C@@H]12` (stereo partly drawn), the “re-replication induction” value is 0.574% (inactive).

For the compound `C[C@H]1C2Cc3ccc(O)cc3[C@]1(C)CCN2CC1CC1`, the “re-replication induction” value is -0.738% (inactive).

On to `CCCC[N+]1(C)C2CC(OC(=O)C(CO)c3ccccc3)CC1C1OC12` (stereo not drawn), for which the “re-replication induction” value is -0.784% (inactive).

Turning to `CCCN1CCc2cc(O)cc3c2C1Cc1ccc(O)c(O)c1-3` (stereo not drawn), the “re-replication induction” value was 3.79% (inactive).

With `CCC(CO)NC(=O)[C@@H]1C=C2c3cccc4[nH]cc(c34)C[C@H]2N(C)C1` (stereo partly drawn), the “re-replication induction” value was -15.2% (inactive).

Turning to `CCCN1CCC[C@@H](c2cccc(C#N)c2)C1`, the “re-replication induction” value was 4.84% (inactive).

For `C=CCN1CC[C@@]2(C)c3cc(O)ccc3CC1[C@@H]2C`, the “re-replication induction” value is -0.548% (inactive).

Turning to `NCC#Cc1ccccc1`, the “re-replication induction” value is -1.58% (inactive).

In the case of `C[C@H]1OC[C@@H](C[N+](C)(C)C)O1`, the “re-replication induction” value is -0.615% (inactive).

`NC(Cn1ccc(=O)[nH]c1=O)C(=O)O` (stereo not drawn): the “re-replication induction” value is -0.503% (inactive).

For `CN1CCC23CCCC[C@H]2C1Cc1ccc(O)cc13` (stereo partly drawn), the “re-replication induction” value was 1.27% (inactive).

On to `CNCC[C@@H](Oc1ccc(C(F)(F)F)cc1)c1ccccc1`, for which the “re-replication induction” value is 10.8% (inactive).

In the case of `COc1cc(C[C@@H](C)N)c(OC)cc1I`, the “re-replication induction” value was 0.998% (inactive).

Take `CCN(CC)C(=O)N[C@@H]1C[C@@H]2c3cccc4[nH]cc(c34)C[C@H]2N(C)C1`: the “re-replication induction” value was -2.77% (inactive).

As for `CC(C)(O)C1C2OC(=O)C1[C@]1(O)C[C@H]3O[C@]34C(=O)O[C@H]2[C@]14C` (stereo partly drawn) (tested in a mixture with another compound), the “re-replication induction” value was -3.1% (inactive).

`CN1C[C@@H](CS(=O)(=O)N(C)C)C[C@@H]2c3cccc4c3c(cn4C)C[C@H]21`: the “re-replication induction” value was 1.28% (inactive).

Turning to `C/C=C(/C)C(=O)O[C@H]1C(C)=C2C([C@@H]1OC(=O)CCCCCCC)[C@@](C)(OC(C)=O)C[C@@H](OC(=O)CCC)[C@@]1(O)[C@H]2OC(=O)[C@@]1(C)O` (stereo partly drawn), the Potency is 6.31 µM (active).

`CCN1C[C@]2(C)CC[C@H](O)[C@@]34[C@@H]5C[C@@H]6[C@@H](OC)C[C@@](O)(C5[C@H]6O)[C@@H](C[C@@H]23)[C@@H]14`: the “re-replication induction” value is 1.74% (inactive).

For `CC1Cc2cc3c(cc2C(c2ccc(N)cc2)=NN1)OCO3` (stereo not drawn), the “re-replication induction” value was 21.5% (inactive).

Turning to `CC12CCC3C(CCC4=C(O)C(=O)CCC43C)C1CCC2=O` (stereo not drawn), the “re-replication induction” value is 0.293% (inactive).

Turning to `CCCN1CCCC(c2cccc(O)c2)C1` (stereo not drawn), the “re-replication induction” value was -10.6% (inactive).

For the compound `NNCc1cccc(O)c1`, the “re-replication induction” value was -7.21% (inactive).

In the case of `C[C@]12CC[C@H](O)CC1=CCC1C2CC[C@]2(C)C(=O)CC[C@@H]12` (stereo partly drawn), the “re-replication induction” value is 5.47% (inactive).

On to `CCNC(=O)[C@H]1O[C@@H](n2cnc3c(N)ncnc32)[C@H](O)[C@H]1O`, for which the “re-replication induction” value was 11.5% (inactive).

For the compound `C[N+]1(C)C2CC(OC(=O)C(CO)c3ccccc3)CC1C1OC12` (stereo not drawn), the Potency entry is “inactive”.

In the case of `C[C@]12CC[C@H]3[C@@H](CCC4C[C@H](O)CC[C@@]43C)[C@@H]1CC[C@@H]2O` (stereo partly drawn), the “re-replication induction” value is -9.96% (inactive).

As to `COc1ccc2c(c1O)-c1cccc3c1C(C2)N(C)CC3` (stereo not drawn), the “re-replication induction” value was 12.2% (inactive).

Consider `CCCN(CCC)[C@@H]1CCc2c(F)ccc(O)c2C1`, for which the “re-replication induction” value was 0.0576% (inactive).

Turning to `CC[C@@H](CO)NC(=O)[C@H]1C=C2c3cccc4c3c(cn4C)C[C@H]2N(C)C1`, the “re-replication induction” value is -6.22% (inactive).

On to `N#CC(=Cc1ccc(O)c(O)c1)C(N)=S`, for which the “re-replication induction” value was 16.6% (inactive).

On to `CCCN1CCC[C@@H]2Cc3n[nH]cc3C[C@H]21`, for which the “re-replication induction” value is -3.9% (inactive).

Turning to `C[C@]12CC[C@H](OS(=O)(=O)O)CC1=CCC1C2CC[C@]2(C)C(=O)CC[C@@H]12` (stereo partly drawn), the “re-replication induction” value was 0.851% (inactive).

For the compound `C#CCN(C)C(C)Cc1ccccc1` (stereo not drawn), the “re-replication induction” value was -9.34% (inactive).

Take `COc1ccc2c3c1O[C@H]1C(=O)CC[C@@]4(O)C(C2)N(CC2CC2)CCC314` (stereo partly drawn): the “re-replication induction” value is -1.89% (inactive).

With `CCCCN1C2CCC1CC(OC(c1ccc(F)cc1)c1ccc(F)cc1)C2` (stereo not drawn), the Potency is 20 µM (active).

Take `Oc1ccc2c3c1O[C@H]1[C@@H](O)CC[C@@]4(O)C(C2)N(CC2CCC2)CCC314` (stereo partly drawn): the “re-replication induction” value was -1.07% (inactive).

For `COC(=O)C(N)CCCN=C(N)N[N+](=O)[O-]` (stereo not drawn), the “re-replication induction” value is -5.98% (inactive).
